Screens: PubChem, The Scripps Research Institute Molecular Screening Center
A selection: hits, their analogues and other compounds. The true share with any hit is near 3.5%.
MITF inh = human MITF inhibition, primary screen. O75030. AlphaScreen MITF homodimerization, bead proximity signal. inhibition, % at 2.6 µM. 650,000 tested, 0.91% active. AID 1259374; in the data active = inhibition above about 50%;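 note: 0% = vehicle wells with protein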
Target sequence (O75030 whole entry, looked up): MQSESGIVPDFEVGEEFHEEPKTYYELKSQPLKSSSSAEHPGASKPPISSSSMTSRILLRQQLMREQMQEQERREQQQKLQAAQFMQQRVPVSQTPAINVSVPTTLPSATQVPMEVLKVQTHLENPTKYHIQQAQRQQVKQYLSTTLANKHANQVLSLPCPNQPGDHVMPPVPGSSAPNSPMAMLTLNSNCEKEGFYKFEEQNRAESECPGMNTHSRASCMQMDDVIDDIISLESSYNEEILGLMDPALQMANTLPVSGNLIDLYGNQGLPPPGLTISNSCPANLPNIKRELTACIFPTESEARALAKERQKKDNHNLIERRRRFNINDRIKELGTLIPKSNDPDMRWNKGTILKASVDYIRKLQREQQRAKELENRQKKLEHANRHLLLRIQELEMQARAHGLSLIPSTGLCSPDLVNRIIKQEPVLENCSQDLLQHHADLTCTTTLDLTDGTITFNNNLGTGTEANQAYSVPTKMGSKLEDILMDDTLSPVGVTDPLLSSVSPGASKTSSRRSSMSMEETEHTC
GPR151 activ = activates the human receptor GPR151; Q8TDV0; PathHunter beta-arrestin GPR151 cells, luminescence; activation, % at 11.2 µM; 650,000 tested, 1% active; in the data active = activation above about 4.9%;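 note: 0% = median of compound wells and 100% = cells with positive control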
TEAD-YAP block = TEAD-YAP interaction inhibition; inhibition, % at 9.12 µM; AID 1259422; HEK-TIYL cells, TEAD-Gal4/YAP UAS-luciferase luminescence; 640,000 tested, 1.4% active; in the data active = inhibition above about 32%;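 note: 0% = median of test compound wells and 100% = reference inhibitor wells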
FBW7 activator = human FBW7 E3 ligase activation, primary screen; normalized activity (activation), % at 26.1 µM; Q969H0; AID 1259310; AlphaScreen FBW7–phospho-cyclin E peptide binding, activator screen; 650,000 tested, 0.13% active; in the data active = normalized activity above about 1.9%;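 note: purified mutant Fbw7 with reduced substrate affinity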
MITF confirm = confirmation of human MITF inhibitors; inhibition, % at 2.6 µM; AlphaScreen MITF homodimerization, biotin/His-MITF beads; shares compounds with MITF inh; 4,700 tested, 16% active;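 active = inhibition above a cutoff derived from the DMSO control wells, cut at about 28% in these data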;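 note: 0% = MITF dimer wells with DMSO only; inhibitors lower the bead chemiluminescence by keeping MITF from dimerizing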
AlphaScreen DR = counter-screen: compounds optically interfering with AlphaScreen. shares compounds with MITF inh. AlphaScreen optical interference counterscreen, cell-free. IC50, µM. 480 tested, 6% active. AID 1259373; call rule not given here
AS interf ctr = counter-screen: compounds optically interfering with AlphaScreen; AID 1259376; shares compounds with MITF inh; 4,700 tested, 7.6% active; inhibition, % at 2.6 µM; LysRS AlphaScreen counterscreen, signal interference, triplicate;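 active = inhibition above a cutoff derived from the DMSO control wells, cut at about 30% in these data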
* hit, by the source's call; nt = no result given.

SMILES	MITF inh	GPR151 activ	TEAD-YAP block	FBW7 activator	MITF confirm	AS interf ctr	others
O=C(CN1CCCCC1)Nc1ccccc1N1CCOCC1	60*	1	-8	0	4	17
Cc1ccccc1OCCOCCN1CCN(C)CC1	73*	-1	-3	0	15	18
CN1CCCN(C(=O)C2CC23CCN(Cc2cccc(-c4ccco4)c2)CC3)CC1 (centres undefined)	-13	1	3	0	nt	nt
C/C=C/c1ccc(OCCCCN2CCNCC2)c(OC)c1	59*	0	-11	0	6	1
CCOC(=O)c1sc(=NC(=O)c2ccc(S(=O)(=O)N3CCN(C(=O)OCC)CC3)cc2)n(C)c1C	-10	1	0	0	nt	nt
O=C(NC1CCN(S(=O)(=O)c2ccc(F)cc2)CC1)c1ccco1	-12	0	-1	0	nt	nt
Cc1sc(NC(=O)CCl)nc1-c1ccc2c(c1)CCN2S(C)(=O)=O	18	0	-10	0	nt	nt
COc1cc(C(=O)NCCC(=O)NC2CCCCCCC2)cc(OC)c1OC	78*	-1	7	0	-1	1
Cc1nc(N2CCCC(NCCc3ccco3)CC2)nc2ccc(F)cc12 (centres undefined)	5	1	-10	0	nt	nt
COC(=O)C1=C(C)Nc2nnnn2C1c1ccco1 (centres undefined)	22	-2	8	0	nt	nt
COc1nsc(N/N=C/c2ccccc2)c1C#N	14	0	-9	0	nt	nt
CC(=O)C1=C(O)C(=O)N(CCCO)C1c1ccccc1F (centres undefined)	12	0	18	0	nt	nt
COc1ccc(CNc2ccc(F)c(Cl)c2)c(O)c1	17	-2	7	0	nt	nt
O=[N+]([O-])c1ccccc1S(=O)(=O)N1CCN(Cc2ccccn2)CC1	58*	-1	7	0	13	14
O=S(=O)(c1ccc(F)cc1)N1CCN(Cc2cccc(Cl)c2)CC1	60*	1	1	0	5	14
COc1ccc(Cl)cc1NC(=S)NNC(=O)c1ccc(Br)o1	6	1	-3	0	nt	nt
O=C1CCCN1CCn1cnc2c(Nc3ccc4c(c3)OCO4)nc(N3CCN(c4ccccn4)CC3)nc21	76*	-1	19	0	4	10
O=C(c1ccsc1)N1CCOc2ccc(CN3CCN(c4ccccc4)CC3)cc2C1	73*	-1	-2	0	-5	-1
c1ccc2c(Nc3nc(NCc4nc5ccccc5[nH]4)c4ncn(-c5ccsc5)c4n3)nccc2c1	62*	2	27	1	-7	11
O=C(CNCCc1ccccc1)Nc1ccc(C(=O)N2CCCCC2)cc1	52*	0	-13	0	10	19
Cc1cc(C)n(S(=O)(=O)c2cc(Br)ccc2Br)n1	8	1	1	0	nt	nt
CCOc1ccccc1N1CCN(CC(O)COCc2ccccc2OC)CC1 (centres undefined)	74*	1	0	0	-6	-1
CCOC(=O)CCC(=O)N1CCC(Cn2cnc3ccccc32)CC1	59*	2	4	0	7	13
COc1ccc(/C=c2/sc3nc4ccccc4n3c2=O)c(OC)c1	19	-1	-24	0	nt	nt
O=C(O)COc1ccccc1/C=N/Nc1nc2ccccc2s1	15	-3	-10	0	nt	nt
SMILES	MITF inh	GPR151 activ	TEAD-YAP block	FBW7 activator	MITF confirm	AS interf ctr	others
O=S(=O)(c1ccc2c(c1)OCCO2)N1CCN(c2cc(N3CCCC3)ncn2)CC1	80*	3	-13	0	8	19
NC(=O)CSc1nccc2c(OCc3ccc(F)cc3)cccc12	8	-6	-7	0	nt	nt
CN1CCN(c2ccccc2NC(=O)COc2ccccc2[N+](=O)[O-])CC1	5	-1	-9	0	nt	nt
O=C(CN1CCN(C(=O)c2cnccn2)CC1)c1cccs1	53*	-1	-2	0	4	16
COc1ccc(C(=O)Nc2ccc(C(=O)N3CCCCC3)cc2)cc1	3	-1	-10	1	nt	nt
CC(C)(C)c1ccc(CSc2nncc(=O)[nH]2)cc1	2	2	-28	1	nt	nt
CCC(C)C(=O)NCc1nnc2n1CCN(C/C=C/c1ccco1)CC2 (centres undefined)	60*	1	7	0	77*	-8	AlphaScreen DR=>6.5
COc1ccc(S(=O)(=O)CCC(=O)N2CCN(c3cccc(C)c3C)CC2)cc1	63*	1	0	0	16	9
CCCCOCC(O)Cn1c2ccccc2c2ccccc21 (centres undefined)	6	-2	-6	0	nt	nt
CCCCCCCCCCCCCCCC(=O)OC[C@H](O)[C@H]1OC(=O)C(=O)C1O (some centres undefined)	81*	-2	24	0	42*	-13	AlphaScreen DR=>6.5
O=[N+]([O-])c1ccc(Sc2nc3ccccc3s2)c(Cl)c1	28	0	8	0	nt	nt
CCOc1ccccc1NC(=S)NNC(=O)c1ccccn1	114*	0	16	-2	117*	100*
Cc1cc(Cl)c(OCCOCCn2ccnc2)c(Br)c1	75*	2	-7	0	17	20
CC(C)N(C(=O)CNCCN1CCOCC1)c1ccccc1	72*	0	1	0	-5	1
N=C1/C(=C\c2ccc(SCc3ccco3)o2)C(=O)N=C2SC(N3CCCC3)=NN12	18	-1	1	0	nt	nt
CC(=O)N1CCc2cc(Br)cc(S(=O)(=O)NC3CCCC3)c21	8	1	3	0	nt	nt
CCOC(=O)N1CCN(C(=O)Cn2nnnc2CN2CCCCCC2)CC1	2	-1	-2	0	nt	nt
COc1cc(CNc2cccc(C)c2)cc(OC)c1OC	55*	2	15	0	-2	2
COc1cc(OC)c(OC)cc1CN1CCN(Cc2cc(OC)c(OC)cc2Br)CC1	72*	-1	7	0	12	19
CC(=O)c1cccc(-c2[nH]nc3nc(-c4ccc(C(=O)NCCN(C)C)cc4)ccc23)c1	-10	0	-5	0	nt	nt
Fc1ccccc1-c1cnc2ccc(NCc3cccs3)nn12	53*	0	8	0	19	11
OCCN1CCN(C2CCN(Cc3ccccc3F)CC2)CC1	82*	0	0	0	3	6
CCOC(=O)c1ccc(CN(Cc2ccccc2C)S(=O)(=O)c2ccc(F)c(C(=O)Nc3ccc(Cl)cc3)c2)cc1	-4	0	-8	0	nt	nt
Clc1ccc(OCCN2CCNCC2)c(Cl)c1	45	1	5	0	nt	nt
COc1ccc(-c2ncc3ccccn23)cc1OC	70*	0	-49	0	22	36*
